From PubChem BioAssay AID493192 (National Center for Advancing Translational Sciences (NCATS), 2011)
Records with an inconclusive call do not appear. Active and inactive are the calls of the source. The call rests on the fitted dose curve; in most records, active means well fitted activation curve with a large enough effect; inconclusive means small, poorly fitted or top-dose-only effect; inactive means no such curve, though single readings can be large or run the other way.
Potency means the concentration at half of the fitted maximal effect.

Experiment: qHTS Assay for Identifying a Potential Treatment of Ataxia-Telangiectasia: Hit Validation;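 further: phospho-KAP1 level by AlphaLISA as a proxy for ATM-like kinase activity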; on activity change, positive = activation: 0% is about no effect
Conditions: Ataxia-telangiectasia cell-based hit validation qHTS, in ATM-null A-T patient fibroblasts; series mostly up to 76.9 µM; activity change, positive = activation: at the top concentration
Method in brief: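 KAP-1 phosphorylation was read by AlphaLISA as a measure of ATM-like activity in ATM-null F2112 fibroblasts. Compounds spanned up to 76.7 uM final, with 60 min exposure at 37C and a 6 hr detection incubation at 25C.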
For COc1ccc(N2CCN(C(=O)c3cc4cc(Cl)ccc4[nH]3)CC2)cc1, the “activity change, positive = activation” value was -1.05% (inactive).
In the case of CC(C)Nc1nc(Oc2ccc(=O)n(-c3ccccc3)n2)nc(N(C)C)n1, the “activity change, positive = activation” value is reported as -6.29% (inactive).
For COc1ccccc1Nc1nc(NCCCN(C)C)nc(N)c1[N+](=O)[O-], the “activity change, positive = activation” value was 19.3% (inactive).
With COc1ccc(Cl)cc1NC(=O)C[n+]1cccc(C)c1 the “activity change, positive = activation” value was 3.47% (inactive).
In the case of CC(C)(CN1CCN(c2ccccc2)CC1)NS(=O)(=O)c1ccccc1, the “activity change, positive = activation” value is reported as -6.25% (inactive).
For CCCCn1c2c(c(=N)c3ccccc31)CCC2, the “activity change, positive = activation” value was -5.9% (inactive).
For NC(=O)c1cc2ccccc2o/c1=N/NC(=O)c1cccc(F)c1, the “activity change, positive = activation” value was 25.9% (inactive).
For CCC(C)NC(=O)c1cn(CCOC)c(=O)c2c1c1ccccc1n2C (stereo not drawn), the “activity change, positive = activation” value was -18.9% (inactive).
In the case of Cc1cc2nc3ccc(=[N+](C)C)cc-3sc2cc1N, the “activity change, positive = activation” value is reported as -16.1% (inactive).
With C/C=C\C=C/C(=O)Nc1cccc(C2=NOC3(C2)C[C@@H](C(N)=O)N(C(=O)COc2ccc(Cl)cc2)C3)c1 (stereo partly drawn) the “activity change, positive = activation” value was 20.1% (inactive).
In the case of COc1ccccc1C1CCN(C(=O)c2ccc(Cl)cc2)CC1, the “activity change, positive = activation” value is reported as 11.6% (inactive).
In the case of Nc1ccc2ncccc2c1, the “activity change, positive = activation” value is reported as 12.2% (inactive).
In the case of Oc1cccc(NC(=S)N=Nc2c(O)[nH]c3ccccc23)c1, the “activity change, positive = activation” value is reported as 5.62% (inactive).
In the case of CC1CCCC(C)N1CCCNC(=O)Cn1ncc2c3ccccc3n(C)c2c1=O (stereo not drawn), the Potency is reported as 23.2 µM (active).
For CCOC(=O)C1CCN(C(=O)c2cc3cc(Cl)ccc3[nH]2)CC1, the “activity change, positive = activation” value was 2.08% (inactive).
In the case of O=C(CN1C(=O)c2cccc([N+](=O)[O-])c2C1=O)NCc1ccccc1, the “activity change, positive = activation” value is reported as -2.8% (inactive).
For CC(C)c1ccc(-c2cc(C(=O)N3CCOCC3)c3cc(Br)ccc3n2)cc1, the “activity change, positive = activation” value was 20.6% (inactive).
For COc1ccccc1N1CCN(C(=O)c2cc(=O)c3c(C)cc(C)cc3o2)CC1, the “activity change, positive = activation” value was -2.01% (inactive).
